Screens as filed in PubChem BioAssay.
Shown are actives, neighbours in structure and some others; about 0.54% of the full set was active somewhere.
Akt phos inh: blocks phosphorylation of Akt; Neuro2A IGF-stimulated pAkt S473 HTRF, 20 min; hits give low values; activity change, % for hits at 50 µM; 360,000 compounds, 0.32% hits; AID 651550; in the data active = activity change below about -80%; inconclusive = mostly about -51% to -80%; note: % is set by controls: 0 for no effect and ±100 for the full control effect
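Neuro2A cells in DMEM with 0.5% FBS, overnight at 37 deg C, given compound at single 50 µM final, then IGF (6 nM final) for 20 min at 37 deg C. Lysed; phospho-Akt Ser473 by HTRF after 24 h, 665/615 ratio.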
LDHA inh: blocks human lactate dehydrogenase A | P00338 | purified LDHA, NADH/diaphorase-resazurin fluorescence; hits give low values | activity change, % (values are at about 110 or 230 µM) | 480,000 compounds, 0.15% hits; in the data active = activity change below about -30%; inconclusive = mostly about -25% to -30%;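 note: plate controls were DMSO wells for no effect and wells without enzyme for full effect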
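Remaining NADH was detected by diaphorase (0.133 mg/mL) converting 37 µM resazurin to fluorescent resorufin, read at 0 and 20 minutes. The preceding 5-minute room-temperature reaction used 2 nM LDHA, 0.2 mM sodium pyruvate and 0.06 mM NADH at pH 7.4.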
Menin MLL FP FL: menin-MLL binding inhibition, fluorescein peptide; Fluorescence polarization, fluorescein-MLL peptide displacement from menin; FP activity change, % at 61.4 µM; 290,000 tested, under 10 active; active = well fitted curve in the direction sought with a large enough effect in the polarisation, not every such curve was filed as active; inconclusive = small, poorly fitted or top-dose-only effect, or effect the other way, or a change in a side signal; inactive = no such curve, though single readings can be large or run the other way; the % refers to the polarisation; note: % of control where 0% means no effect
IDH1 R132H inh: human IDH1 R132H inhibition. AID 602179. 390,000 compounds, 0.093% hits. Potency, µM (highest dose often 76.6 µM), inactives show at the top dose activity change, negative = inhibition, most hits filed as inhibitors. IDH1-R132H enzyme, NADPH consumption, diaphorase/resazurin fluorescence. O75874; active = well fitted inhibition curve with a large enough effect; inconclusive = small, poorly fitted or top-dose-only effect; inactive = no such curve, though single readings can be large or run the other way; note: potency is the fitted concentration of half-maximal effect; % is set by controls: 0 for no effect and ±100 for the full control effect; nearly all actives have a fitted effect of over 65% in size
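IDH1-R132H (0.5 ug/mL) preincubated 30 min with compound, then NADPH (0.016 mM) and alpha-KG (2 mM) added; 80 min at RT, pH 7.5. Remaining NADPH coupled via diaphorase/resazurin to fluorescence (540/590 nm); concentration-response curves normalized to no-enzyme control.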
Menin-MLL TR inh: displaces Texas Red mutant MLL peptide from human menin | 270,000 compounds, 0.23% hits | Potency, µM (titrated, usually from 61.6 µM), inactives show top-dose FP activity change, negative = inhibition, actives largely listed as inhibitors | Menin + Texas Red MLL mutant peptide, fluorescence polarization | O00255 | AID 1768; active = well fitted inhibition curve with a large enough effect in the polarisation, with a control signal flat, not every such curve was filed as active; inconclusive = small, poorly fitted or top-dose-only effect, or effect the other way, or a change in a side signal; inactive = no such curve, though single readings can be large or run the other way; the % refers to the polarisation; note: potency is the fitted concentration of half-maximal effect; % of control where 0% means no effect
MLL CXXC-DNA inh: MLL CXXC-DNA interaction inhibition; Q03164; MLL-CXXC / FITC-HOXA9 DNA fluorescence polarization; Potency, µM (titrated, usually from 115 µM), without a hit: at the top dose activity change, negative = inhibition, most hits filed as inhibitors; 290,000 compounds, 0.037% hits; AID 2662; active = well fitted inhibition curve with a large enough effect in the polarisation, with a control signal flat, not every such curve was filed as active; inconclusive = small, poorly fitted or top-dose-only effect, or effect the other way, or a change in a side signal; inactive = no such curve, though single readings can be large or run the other way; the % refers to the polarisation; note: potency is the fitted concentration of half-maximal effect
Target sequence (Q03164 whole entry, looked up): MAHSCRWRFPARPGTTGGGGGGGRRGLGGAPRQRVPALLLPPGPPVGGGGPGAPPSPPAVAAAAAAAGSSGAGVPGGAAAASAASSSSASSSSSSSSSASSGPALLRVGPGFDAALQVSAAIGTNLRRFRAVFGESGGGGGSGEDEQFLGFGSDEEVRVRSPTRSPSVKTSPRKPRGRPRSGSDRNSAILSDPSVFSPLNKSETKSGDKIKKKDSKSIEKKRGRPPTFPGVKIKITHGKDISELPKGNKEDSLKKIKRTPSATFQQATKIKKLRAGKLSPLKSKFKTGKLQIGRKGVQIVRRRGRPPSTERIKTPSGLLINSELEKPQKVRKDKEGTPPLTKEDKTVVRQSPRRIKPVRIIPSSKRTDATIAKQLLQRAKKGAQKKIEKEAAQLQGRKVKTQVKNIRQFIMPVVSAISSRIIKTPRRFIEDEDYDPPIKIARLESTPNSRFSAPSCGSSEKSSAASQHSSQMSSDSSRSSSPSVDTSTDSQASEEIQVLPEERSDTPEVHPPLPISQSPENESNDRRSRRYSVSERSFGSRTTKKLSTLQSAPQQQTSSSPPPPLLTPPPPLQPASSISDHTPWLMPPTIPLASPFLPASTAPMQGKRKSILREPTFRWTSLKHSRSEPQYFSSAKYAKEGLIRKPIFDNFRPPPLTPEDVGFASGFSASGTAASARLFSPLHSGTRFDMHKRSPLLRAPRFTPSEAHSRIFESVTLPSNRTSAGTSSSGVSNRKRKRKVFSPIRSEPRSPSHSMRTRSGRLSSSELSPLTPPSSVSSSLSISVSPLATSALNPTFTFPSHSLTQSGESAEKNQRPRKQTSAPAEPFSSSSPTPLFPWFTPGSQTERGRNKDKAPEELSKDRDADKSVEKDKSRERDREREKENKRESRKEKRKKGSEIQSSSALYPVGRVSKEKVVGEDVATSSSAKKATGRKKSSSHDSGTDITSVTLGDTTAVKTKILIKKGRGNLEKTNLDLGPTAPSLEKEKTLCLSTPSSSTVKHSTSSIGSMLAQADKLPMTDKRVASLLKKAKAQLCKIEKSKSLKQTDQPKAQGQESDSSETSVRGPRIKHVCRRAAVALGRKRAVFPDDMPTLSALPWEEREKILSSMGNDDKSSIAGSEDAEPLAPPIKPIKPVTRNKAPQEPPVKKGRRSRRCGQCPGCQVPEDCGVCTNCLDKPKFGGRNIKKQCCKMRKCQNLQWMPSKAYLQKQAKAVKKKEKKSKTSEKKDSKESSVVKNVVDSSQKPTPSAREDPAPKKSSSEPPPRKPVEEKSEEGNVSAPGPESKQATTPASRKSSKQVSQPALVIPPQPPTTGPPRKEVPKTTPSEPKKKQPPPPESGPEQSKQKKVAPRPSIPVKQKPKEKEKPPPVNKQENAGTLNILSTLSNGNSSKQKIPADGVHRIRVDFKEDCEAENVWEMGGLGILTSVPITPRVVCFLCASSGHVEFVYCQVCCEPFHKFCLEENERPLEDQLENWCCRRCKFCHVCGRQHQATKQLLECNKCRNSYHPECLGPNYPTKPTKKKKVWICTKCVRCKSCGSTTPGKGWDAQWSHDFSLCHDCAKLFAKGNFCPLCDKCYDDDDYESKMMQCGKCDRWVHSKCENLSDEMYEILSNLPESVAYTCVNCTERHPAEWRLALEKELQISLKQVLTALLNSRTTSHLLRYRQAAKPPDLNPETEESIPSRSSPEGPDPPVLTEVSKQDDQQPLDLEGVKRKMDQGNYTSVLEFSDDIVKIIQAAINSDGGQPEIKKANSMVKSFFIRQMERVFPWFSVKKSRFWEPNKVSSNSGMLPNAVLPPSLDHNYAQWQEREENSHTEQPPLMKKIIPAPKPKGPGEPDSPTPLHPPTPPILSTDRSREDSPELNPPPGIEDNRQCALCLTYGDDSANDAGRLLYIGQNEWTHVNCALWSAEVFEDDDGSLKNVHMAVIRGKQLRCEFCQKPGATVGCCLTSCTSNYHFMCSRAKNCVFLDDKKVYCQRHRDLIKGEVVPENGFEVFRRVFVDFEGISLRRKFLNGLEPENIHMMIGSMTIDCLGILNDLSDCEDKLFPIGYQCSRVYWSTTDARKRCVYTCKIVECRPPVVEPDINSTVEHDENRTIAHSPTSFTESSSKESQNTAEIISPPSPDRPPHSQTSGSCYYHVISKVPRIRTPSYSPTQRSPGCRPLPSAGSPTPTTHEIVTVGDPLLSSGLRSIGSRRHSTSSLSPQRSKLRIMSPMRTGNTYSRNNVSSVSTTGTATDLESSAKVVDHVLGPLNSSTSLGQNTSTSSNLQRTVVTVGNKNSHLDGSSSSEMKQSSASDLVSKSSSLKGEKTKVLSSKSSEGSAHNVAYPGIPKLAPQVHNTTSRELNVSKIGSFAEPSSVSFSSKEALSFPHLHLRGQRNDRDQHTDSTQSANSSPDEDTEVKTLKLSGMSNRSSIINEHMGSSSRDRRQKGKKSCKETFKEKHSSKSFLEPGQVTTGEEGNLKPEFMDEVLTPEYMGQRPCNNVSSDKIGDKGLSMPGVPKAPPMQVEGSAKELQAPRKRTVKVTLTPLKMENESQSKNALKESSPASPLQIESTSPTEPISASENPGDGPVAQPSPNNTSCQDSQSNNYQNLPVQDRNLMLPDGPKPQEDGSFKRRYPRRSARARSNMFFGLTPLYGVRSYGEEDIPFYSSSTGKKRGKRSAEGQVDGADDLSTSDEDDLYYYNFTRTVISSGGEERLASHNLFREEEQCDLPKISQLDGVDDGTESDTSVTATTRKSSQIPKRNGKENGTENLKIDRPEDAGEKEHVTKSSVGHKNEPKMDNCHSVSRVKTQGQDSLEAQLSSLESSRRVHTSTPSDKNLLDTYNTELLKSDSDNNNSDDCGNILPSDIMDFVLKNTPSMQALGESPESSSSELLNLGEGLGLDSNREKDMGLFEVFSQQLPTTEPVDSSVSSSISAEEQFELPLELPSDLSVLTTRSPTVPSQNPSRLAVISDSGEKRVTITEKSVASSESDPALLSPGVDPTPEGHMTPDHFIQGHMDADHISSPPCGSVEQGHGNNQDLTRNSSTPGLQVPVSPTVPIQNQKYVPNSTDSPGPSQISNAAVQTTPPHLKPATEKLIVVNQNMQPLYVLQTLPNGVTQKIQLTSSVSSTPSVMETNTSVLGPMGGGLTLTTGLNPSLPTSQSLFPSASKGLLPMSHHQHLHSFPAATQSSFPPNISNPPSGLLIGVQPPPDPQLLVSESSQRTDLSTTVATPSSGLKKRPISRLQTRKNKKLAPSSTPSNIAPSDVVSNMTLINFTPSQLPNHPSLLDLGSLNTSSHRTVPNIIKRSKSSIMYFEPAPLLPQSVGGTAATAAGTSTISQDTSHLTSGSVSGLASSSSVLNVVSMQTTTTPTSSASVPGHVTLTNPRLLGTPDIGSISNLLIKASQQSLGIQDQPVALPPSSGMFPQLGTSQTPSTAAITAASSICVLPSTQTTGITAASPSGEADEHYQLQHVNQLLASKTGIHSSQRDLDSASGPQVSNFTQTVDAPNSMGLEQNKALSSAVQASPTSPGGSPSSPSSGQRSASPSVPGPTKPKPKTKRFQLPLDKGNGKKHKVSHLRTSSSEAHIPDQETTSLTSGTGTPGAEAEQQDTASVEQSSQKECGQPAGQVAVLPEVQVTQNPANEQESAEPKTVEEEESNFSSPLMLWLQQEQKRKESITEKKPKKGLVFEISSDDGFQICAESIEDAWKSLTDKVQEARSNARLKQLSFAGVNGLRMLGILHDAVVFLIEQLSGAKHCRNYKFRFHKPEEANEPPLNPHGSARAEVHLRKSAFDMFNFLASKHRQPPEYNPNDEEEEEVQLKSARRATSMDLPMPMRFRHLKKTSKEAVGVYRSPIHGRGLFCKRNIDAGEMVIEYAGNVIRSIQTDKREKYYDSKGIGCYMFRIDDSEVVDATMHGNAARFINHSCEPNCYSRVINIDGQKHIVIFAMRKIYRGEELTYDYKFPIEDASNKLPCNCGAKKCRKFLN
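Steps: dispense CXXC domain solution (7 uM) → pin compounds or unlabeled HOX-A9 DNA control → 5 min ambient → add FLSN-HOX-A9 solution (50 nM) → spin → 30 min ambient → fluorescence polarization. Tris pH 7.5/NaCl/DTT/BSA buffer.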
An asterisk follows results filed as active; i = inactive; ? = inconclusive; . = no result given; [ ] = remark or other dose.

SMILES | Akt phos inh | LDHA inh | Menin MLL FP FL | IDH1 R132H inh | Menin-MLL TR inh | MLL CXXC-DNA inh
O=c1c2ccccc2nc(/C=C/c2ccccc2)n1CCc1ccccc1 | i | -3 | 3 | 3% | -3% | -1%
N#Cc1cc(-c2ccc(Cl)cc2)cn(Cc2c(Cl)cccc2Cl)c1=O | -95%* | -7 | -2 | 13% | . | 6%
CCc1cc2c(=O)c(Oc3ccccc3F)c(C)oc2c(CN(C)C)c1O | -104%* | 1 | 3 | 6% | 13% | -4%
CC1=Nn2c(nnc2-c2ccco2)SC1 | -102%* | 2 | -1 | 2% | -12% | -11%
CCCCCNC(=O)CCn1c(=O)oc2ccccc21 | i | -19 | 1 | -2% | 2% | -1%
CCOC(=O)c1cnc(SCC(=O)Nc2ccc(C)c(C)c2)nc1N | . | 0 | . | . | . | .
CC(C)NC(=O)CSc1ccc2c(c1)OCCO2 | . | 9 | . | . | . | .
NNC(=O)c1cc2cc3ccccc3nc2s1 | i | -34* | 4 | 2% | 14% | 3%
COc1ccc(CCNC(=O)CN2C(=O)C3(OCCCO3)c3ccccc32)cc1OC | -90%* | -1 | 1 | 0% | 16% | -8%
O=C(CN1CCN(S(=O)(=O)c2ccc3ccccc3c2)CC1)N1CCc2ccccc2C1 | i | -2 | -1 | 7% | -20% | -1%
C=CCNC(=O)c1ccccc1NC(=O)c1ccc(Cl)c(S(=O)(=O)Nc2ccccc2)c1 | -88%* | -6 | 3 | -1% | ? | 12%
Cc1occc1C(=O)N1CC(C)CC(C)C1 (configuration not stated) | . | -4 | . | . | . | .
Cc1cccc(-n2ncc3c(NCCCN4CCCC4=O)ncnc32)c1 | -106%* | 0 | -2 | 10% | -4% | -4%
CC(C)(C)c1ccc(S(=O)(=O)c2cnc(SCC(=O)Nc3ccc(F)c(Cl)c3)[nH]c2=O)cc1 | . | -49* | . | ? | . | .
CCCCN1CN(S(=O)(=O)c2cccs2)c2nc3ccccc3nc21 | . | . | -1 | . | 16% | 1%
O=C(O)c1cc(=O)c2c3nc4ccccc4oc-3cc(=O)c2[nH]1 | . | 18 | 9 | . | 40µM* | -12%
CCc1nnc(NC(=O)c2ccc3ccccc3n2)s1 | i | -1 | 3 | 1% | -3% | -8%
O=C1C2=C(Nc3ccccc3SC2c2ccco2)c2ccccc21 (configuration not stated) | -114%* | 0 | 2 | 10% | ? | -2%
CCOc1cccc(/C(O)=C2/C(=O)C(=O)N(Cc3cccnc3)C2c2ccco2)c1 (configuration not stated) | -116%* | 14 | -1 | 7% | ? | -18%
CCNC(=O)CNC(=O)CSc1cc(C)c2cccc(C)c2n1 | . | 2 | . | . | . | .
Cc1ccccc1NC(=O)c1cc(=O)c2ccccc2o1 | -110%* | -4 | 6 | 1% | 20% | -6%
N=c1c2c(-c3ccccc3)c(-c3ccccc3)n(Cc3ccccc3)c2ncn1CCCn1ccnc1 | . | 0 | -2 | 6% | 22µM* | 83%
COCCn1c(=N)c(C(=O)NCCc2ccc(OC)cc2)cc2c(=O)n3cccc(C)c3nc21 | -107%* | -3 | 6 | 3% | -8% | 5%
O=C(Nc1nnc(-c2cccs2)o1)c1cccc(Oc2ccccc2)c1 | i | -33* | 2 | -12% | 1%[11.7 µM] | -5%
Nc1nccnc1C(=O)NCc1ccccc1Cn1cccn1 | . | -3 | . | . | . | .
SMILES | Akt phos inh | LDHA inh | Menin MLL FP FL | IDH1 R132H inh | Menin-MLL TR inh | MLL CXXC-DNA inh
C/C(=N\OC(=O)c1cc(-c2ccc(C)c(C)c2)nc2ccccc12)c1ccc(C(C)(C)C)cc1 | . | 9 | . | . | . | .
COc1cccc(C2Nc3ccccc3C(=O)N2O)c1O (configuration not stated) | -118%* | 9 | -2 | 0% | 13% | -5%
COc1ccc(-c2nnc3n2N=C(c2ccccc2OC)CS3)cc1OC | . | . | 3 | . | -17% | .
Nc1cc(C(=O)OCc2cccc(F)c2)ccc1Cl | . | 5 | . | . | . | .
O=C(c1ccco1)N1CCN(Cc2cccc(F)c2)CC1 | i | -32* | 1 | 5% | 1% | -8%
COC(=O)NC(NC(=O)OC)C(Cl)(Cl)Cl | . | -2 | . | . | . | .
O=S(=O)(Nc1nc2ccccc2nc1Nc1ccc(F)cc1)c1ccccc1 | . | 1 | . | . | . | .
COc1ccccc1CN(C)CC(O)COc1c(C)ccc(C)c1C (configuration not stated) | . | -8 | . | . | . | .
Cc1cc(C)c(C#N)c(SCCS(=O)(=O)Cc2ccc(Cl)cc2)n1 | -91%* | -7 | 4 | 1% | ? | 3%
CSc1nnc(-c2cccn(Cc3ccccc3)c2=O)o1 | i | -8 | 0 | 10% | -1% | 3%
Cc1ccc(CSc2nnc(C3CCN(C(=O)OC(C)(C)C)CC3)o2)cc1 | . | 1 | . | . | . | .
COC(=O)c1c(NC(=O)C2CCCCC2)sc(C(=O)N2CCOCC2)c1C | . | 6 | . | . | . | .
O=C(CSc1cc(Cl)ccc1Cl)NCCN1C(=O)CSC1=O | i | -8 | . | 3% | . | .
COc1ccc(CN(C)[C@H]2C[C@H]3c4[nH]c5ccccc5c4CCN3C[C@H]2[C@H](C)O)cc1 | i | -30* | . | -7% | . | .
c1csc(CN2CCOCC2)c1 | . | -31* | 2 | -2% | 9% | 1%
O=C(COC(=O)c1ccc2ccccc2n1)NC(=O)c1ccccc1 | . | 2 | . | . | . | .
CN1CCN(C(=O)C2CCCN(S(=O)(=O)c3ccc(Cl)cc3)C2)CC1 (configuration not stated) | i | -33* | . | 9% | . | -12%
CCSc1nnc(NC(=O)c2ccc3ccccc3n2)s1 | -95%* | -1 | -6 | 15% | -20% | -3%
CC(=O)c1ccc(C(=O)N(C)Cc2ccncc2)s1 | . | 8 | . | . | . | .
CC(C)CCn1nnnc1C(C(C)C)N1CCC(C(N)=O)CC1 (configuration not stated) | -100%* | 0 | 4 | 3% | -11% | -4%
O=C(NCC1CC1)c1cn(-c2ccccc2)nc1-c1cccnc1 | . | -2 | . | . | . | .
CN/C=C1\C(=O)C(C)(C)Oc2ccc3ccc(=O)oc3c21 | -93%* | -9 | -1 | 2% | 1% | -4%
O=C1CCSC2(C(=O)N(Cc3ccc(F)cc3)c3ccccc32)N1c1ccccc1 (configuration not stated) | . | -4 | . | ? | . | .
COc1ccc(-c2c(C(C)=O)c(C)nc3sc4c(c23)NC(c2ccccc2)NC4=O)cc1 (configuration not stated) | -85%* | -5 | 2 | 5% | ? | 1%
